± gives the standard deviation of the averaged measurements.

This assay has as its system SUM149. The assay can be described thus: percent difference in area under dose-response curve of relative cell number, RPMI vs HPLM; higher = drug relatively more effective in HPLM than RPMI (negative = less effective in HPLM). Conditions: treatment time: 72 h; dose range: 10-point, 1 nM to 20 µM; media compared: RPMI vs HPLM.
As to `C[C@@H](Oc1cc(-c2cnn(C3CCNCC3)c2)cnc1N)c1c(Cl)ccc(F)c1Cl` [Crizotinib], the “percent difference in area under dose-response curve” value (“percent difference in area” below) was -5.74%. `S=c1nc[nH]c2nc[nH]c12` [6_Mercaptopurine]: the “percent difference in area” value is -31.7%. With `N#CC[C@H](C1CCCC1)n1cc(-c2ncnc3[nH]ccc23)cn1` [SRuxolitinib] the figure was -0.914%; with `CN(C)/N=N/c1[nH]cnc1C(N)=O` [Dacarbazine], -9.4%; with `Cc1cnc(-c2ccccc2C(C)C)nc1NCc1ccc(-n2ccnn2)cc1`, -3.5%. The same measure for `CNC(=O)c1cc(COc2nnc(Nc3ccc(Cl)cc3)c3ccoc23)ccn1` [Telatinib]: 2.16%; for `Cc1c(-c2ccc(-c3ccccc3F)cc2)nc2ccc(F)cc2c1C(=O)O` [Brequinar]: -6.11%; for `CCCCCCCCc1ccc(CCC(N)(CO)CO)cc1` [Fingolimod]: 3.22 ± 1.4%.

With `C[C@H](NC(=O)Cc1cc(F)cc(F)c1)C(=O)N[C@@H]1C(=O)N(C)c2ccccc2-c2ccccc21`, the “percent difference in area” value turned out to be 8.45%.

`CCc1c2c(nc3ccc(OC(=O)N4CCC(N5CCCCC5)CC4)cc13)-c1cc3c(c(=O)n1C2)COC(=O)[C@]3(O)CC` [Irinotecan_HCl_Trihydrate]: the “percent difference in area” value is -10.1%.

Turning to `CC(C)(C)c1cnc(CSc2cnc(NC(=O)C3CCNCC3)s2)o1`, the “percent difference in area” value is -3.83%. The same measure for `COc1cc([C@@H]2c3cc4c(cc3[C@@H](O[C@@H]3O[C@@H]5CO[C@@H](C)O[C@H]5[C@H](O)[C@H]3O)[C@H]3COC(=O)[C@H]23)OCO4)cc(OC)c1O` [Etoposide]: -22.4%; for `C=CCc1cccc(/C=N/NC(=O)CN2CCN(Cc3ccccc3)CC2)c1O`: -12.9%; for `O=C(NOC[C@H](O)CO)c1ccc(F)c(F)c1Nc1ccc(I)cc1F`: -8.94%.

Take `COc1ccc(S(=O)(=O)Nc2cccnc2Nc2ccc(O)cc2)cc1`: the “percent difference in area” value was -6.35%. As for `Nc1nc(Nc2ccc(S(N)(=O)=O)cc2)nn1C(=O)c1c(F)cccc1F`, the “percent difference in area” value is -1.01%. With `Cc1ccc(NC(=O)c2ccc(CN3CCN(C)CC3)cc2)cc1Nc1nccc(-c2cccnc2)n1` [Imatinib] the figure was -5.87%; with `Cc1cc(CS(=O)(=O)c2ccccc2)cc(OCc2ccc(CN3CCC[C@@H]3CO)cc2)c1`, 1.05%; with `NC1(c2ccc(-c3nc4ccn5c(=O)[nH]nc5c4cc3-c3ccccc3)cc2)CCC1`, 0.884%.

Turning to `C[C@H]1O[C@@H](O[C@H]2[C@@H](O)C[C@H](O[C@H]3[C@@H](O)C[C@H](O[C@H]4CC[C@@]5(C)[C@H](CC[C@@H]6[C@@H]5CC[C@]5(C)[C@@H](C7=CC(=O)OC7)CC[C@]65O)C4)O[C@@H]3C)O[C@@H]2C)C[C@H](O)[C@@H]1O` [Digitoxin], the “percent difference in area” value is -8.01%. The same measure for `COc1ccc(COc2cc3oc(=O)c4cc(C(C)O)ccc4c3cc2OC)cc1` (stereo unspecified) [Palomid_529]: -0.0774%.

The record behind these values is the supplement of paper PMC11383364.
